Screens from PubChem BioAssay.
Hits are enriched below; roughly 1.2% of the tested compounds scored in any of these assays.
PriA SSB inh = blocks PriA binding to SSB C-terminal tail. AlphaScreen SSBct-PriA binding, biotinylated peptide. AID 1272365. 430,000 tested, 0.6% active. inhibition, % at 33 µM; in the data active means inhibition mostly above about 37%, no sharp cut-off; inactive means mostly below about 20%;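 further: plate controls were negative control peptide for no effect and reference peptide for full effect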
Rv3671c inh = inhibits the M. tuberculosis serine protease Rv3671c; P9WHR9; inhibition, % at 5.96 µM; 320,000 tested, 0.048% active; AID 2606; in the data active means inhibition above about 38%;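 further: extracellular domain of Rv3671c used as enzyme; 0% = enzyme with DMSO and 100% = no enzyme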
Mtb UGM inh = blocks M. tuberculosis UGM enzyme; P9WIQ1; purified UGM, fluorescence polarization probe displacement; inhibition, % at 10 µM; 320,000 tested, 0.06% active; AID 504406; in the data active means inhibition above about 10%, passing the limit was not always enough
Target sequence (P9WIQ1 whole entry, looked up): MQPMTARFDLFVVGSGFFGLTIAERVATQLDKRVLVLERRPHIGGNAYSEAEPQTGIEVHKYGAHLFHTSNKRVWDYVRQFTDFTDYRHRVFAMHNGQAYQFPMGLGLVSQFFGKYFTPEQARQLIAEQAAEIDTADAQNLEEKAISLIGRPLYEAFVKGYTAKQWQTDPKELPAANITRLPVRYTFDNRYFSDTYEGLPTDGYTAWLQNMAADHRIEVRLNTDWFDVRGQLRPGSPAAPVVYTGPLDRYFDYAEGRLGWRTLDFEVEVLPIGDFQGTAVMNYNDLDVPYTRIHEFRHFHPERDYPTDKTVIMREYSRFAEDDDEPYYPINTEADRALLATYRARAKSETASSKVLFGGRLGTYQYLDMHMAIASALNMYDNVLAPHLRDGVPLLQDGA
PrP 5UTR inh = inhibition of PrP 5' UTR reporter expression | inhibition, % (no concentration beside the values) | cell-based PrP 5' UTR mRNA reporter, plate reader | AID 488862 | 340,000 tested, 0.35% active; in the data active means inhibition above about 52%; further: 0 = median of the neutral control wells
PrPC TRFRET = reduces human prion protein on the cell surface; P04156; cell surface PrPC, TR-FRET read-out; inhibition, % at 13.8 µM; 370,000 tested, 0.43% active; AID 720596; in the data active means inhibition above about 24%; further: 0% = median of the test wells and 100% = reference compound wells
FadD28 binding = inhibitors of Mycobacterium tuberculosis FadD28 bisubstrate binding; FadD28 bisubstrate probe binding, fluorescence polarization; 360,000 tested, 0.22% active; inhibition, % at 12.5 µM; in the data active means inhibition above about 8.5%, passing the limit was not always enough
* marks the source's active call; other numbers are inactive results; . = not tested or not shown; ! = a repeat was not active.

SMILES	PriA SSB inh	Rv3671c inh	Mtb UGM inh	PrP 5UTR inh	PrPC TRFRET	FadD28 binding
O=[N+]([O-])c1ccc(O)c2ncccc12	133.0*	-2.5	-0.9	-21.1	-35.9	-3.5
CC(=O)C(=NNc1ccccc1[N+](=O)[O-])N1CCCc2ccccc21	56.5*	.	.	.	.	.
CCCCC(=O)NCc1ccc2c(c1)cc(C)n2C	3.0	-8.5	-3.1	-27.1	17.0	-0.2
Cc1cc(C)n(CC(=O)NCc2ccccc2Cl)c(=O)c1S(=O)(=O)c1ccc(Br)cc1	-3.0	.	.	.	.	.
CCC(NC(=O)c1n[nH]nc1-c1ccc(F)cc1)c1cccs1 (centres undefined)	-14.0	.	.	.	.	.
c1ccc(-c2csc3nnc(SCc4ccc5c(c4)OCCO5)n23)cc1	39.9*!	-2.0	-2.8	-23.8	5.8	-6.7
CCOC(=O)c1c(C)c(C(=O)N2CCc3ccccc3C2)c(C)n1CC	38.8*	2.5	1.6	-17.2	0.9	-1.9
CC(=O)NC(c1ccccc1)c1cc(Cl)c2cccnc2c1O (centres undefined)	-3.2	1.8	2.0	19.0	22.3	-3.3
O=S(=O)(c1ccc(Cl)s1)N1CCN(c2ccc(-c3ccccn3)nn2)CC1	55.0*	.	.	.	.	.
CC(NC(=O)c1cccs1)C(=O)Nc1nc(-c2ccccn2)cs1 (centres undefined)	103.0*	.	.	.	.	.
O=C(NN=Cc1ccc(Br)s1)Nc1ccccc1	0.5	.	.	.	.	.
O=C1c2ccccc2C2=Nc3ccccc3SC(c3ccc(Cl)cc3)C12 (centres undefined)	53.0*	-9.5	0.9	-24.0	-6.2	-2.3
COc1cccc2sc(N3CC(C(=O)Nc4nc(C)c(C)s4)C3)nc12	-1.0	.	.	.	.	.
Cc1n[nH]c(=O)nc1NN=Cc1cccs1	59.2*	.	.	.	.	.
O=C(Nc1ccc2sccc2c1)c1ccc([N+](=O)[O-])s1	46.0*	.	.	.	.	.
Nc1n[nH]c(C(=O)N/N=C\c2cccs2)n1	50.0*	.	.	.	.	.
CCOc1ccc(-c2csc(NC(=O)c3cccc(SC)c3)n2)cc1	-7.0	.	.	.	.	.
CN(C)c1ccc(C=Nc2nnc(NC(=O)c3ccccc3Br)s2)cc1	2.0	.	.	.	.	.
O=C(Oc1c(CN2CCOCC2)cc(Cl)c2cccnc12)c1ccccc1	2.8	4.3	2.8	1.5	-6.7	-2.5
Cn1ccnc1SCC1CCN(S(=O)(=O)c2ccc(C(F)(F)F)cc2)CC1	17.0	.	.	.	.	.
COc1ccc(S(=O)(=O)Nc2ccc(Nc3ccc(C)nn3)cc2)c(C)c1C	-9.0	.	.	.	.	.
O=S1(=O)CC(N2CCCC2)CN1C1CCCCC1 (centres undefined)	.	.	.	.	-6.2	-0.1
CCOC(=O)c1c(NC(=O)c2noc(C)c2[N+](=O)[O-])sc(C(C)=O)c1C	58.5*	-4.8	2.2	13.9	12.0	-2.1
O=C(c1ccc(Cn2ccnc2)cc1)N1CCCC[C@H](c2ccc(F)cc2)C1	32.0*	.	.	.	.	.
CCC(C)Nc1nc2c(c(=O)n(C)c(=O)n2C)n1Cc1ccc(Cl)cc1 (centres undefined)	104.2*	8.0	1.4	-8.1	15.3	-3.2
SMILES	PriA SSB inh	Rv3671c inh	Mtb UGM inh	PrP 5UTR inh	PrPC TRFRET	FadD28 binding
COc1cccc2sc(N(CCCN(C)C)C(=O)c3ccc(S(=O)(=O)N4CCCc5ccccc54)cc3)nc12	20.0*!	8.1	-4.2	-7.1	-14.6	-6.0
O=[N+]([O-])c1ccc(N2CCNCC2)c2ncccc12	53.0*	.	.	.	.	.
Cc1ccc(C2C(C#N)=C(N)SC(N)=C2C#N)c(C)c1	-1.7	-36.9	0.0	-7.1	.	0.8
CCNC(=O)c1ccc2nc(N)sc2c1	35.7	.	.	.	.	.
CCOc1ccc(/C=C2\CCCc3c2nc2ccccc2c3C(=O)O)cc1OC	.	3.0	70.3*	1.6	.	3.8
CC1CCc2c(sc(NC(=O)CCSc3ccc(Cl)cc3)c2C(N)=O)C1 (centres undefined)	4.0	.	.	.	.	.
Clc1ccc(Cn2ncc3c(N4CCCCC4)ncnc32)cc1	-16.2	-2.5	1.9	-7.5	6.0	-2.9
COc1ccccc1NC(=O)CSc1n[nH]c(-c2ccco2)n1	-3.7	.	.	-9.2	-1.6	-3.1
CCOc1ccc(-n2c(Cc3cc(=O)[nH]c(=O)[nH]3)nnc2SCC(=O)NC2CCCC2)cc1	-4.4	3.0	-1.6	-9.7	6.3	-2.4
c1ccc(CCNc2nc(-c3ccccn3)cs2)cc1	19.8	9.9	-0.9	-39.0	-4.0	-1.8
CN(C)CCCN1C(=O)C(O)=C(C(=O)c2cc3ccccc3o2)[C@@H]1c1ccco1	-4.0	.	.	.	.	.
S=C(Nc1ccccc1)c1ccccn1	72.0*	7.8	-0.2	-81.6	-0.1	0.4
O=C(O)C1Nc2c(Cl)cc(Cl)c(Cl)c2C2C=CCC12 (centres undefined)	5.0	0.6	-0.7	-10.8	-0.8	7.0
O=C(O)C1Nc2c(O)cccc2C2C=CCC12 (centres undefined)	96.6	31.0	1.4	-3.9	15.0	14.6*
O=c1c(Br)ccc(Br)cc1Br	3.4	.	.	-17.9	87.5*	-1.8
CC(=O)c1cnc(Nc2ccccc2)s1	-8.2	-7.0	-1.1	-14.3	-9.5	-4.9
COc1ccc(-c2csc(Nc3ccc(S(=O)(=O)Nc4cc(OC)nc(OC)n4)cc3)n2)cc1	-6.5	14.8	-2.1	-17.5	3.3	11.9*
COc1ccc(NC(=O)C(c2cc3c(cc2[N+](=O)[O-])OCO3)N(C)c2ccccc2)cc1 (centres undefined)	39.1*	-12.1	0.6	-10.7	-1.6	-1.5
CCN(C(=O)c1cc2cc(OC)ccc2oc1=O)c1cccc(C)c1	-8.3	7.1	-1.2	-23.2	-7.5	-3.8
O=C(CN1CCOCC1)Nc1sc2c(c1C(=O)Nc1ccc(F)cc1)CCCC2	-7.0	.	.	.	.	.
COc1ccccc1OCC#CCNC(=O)c1ccc(Cn2ccnc2)cc1	-19.0	.	.	.	.	.
C=C(C)C(=O)Nc1cccc(C2=NOC3(C2)C[C@@H](C(N)=O)N(C(=O)CCCCC)C3)c1 (some centres undefined)	61.4*	-6.4	2.1	-5.6	-5.8	.
CCOc1ccc(NC(=S)Nc2cccc3cnccc23)cc1	33.1	-5.6	1.7	-15.1	-11.8	2.1
C=CCSc1nnc(-c2cccc3ccccc23)o1	88.6*	5.6	.	-8.7	-5.1	-0.3
COc1cccc(C(=O)OCC(=O)NC(=O)NC2CCCC2)c1O	-4.8	8.1	-0.5	-12.0	-0.8	11.9*
SMILES	PriA SSB inh	Rv3671c inh	Mtb UGM inh	PrP 5UTR inh	PrPC TRFRET	FadD28 binding
O=C1C(Nc2ccc(O)cc2)=CC(=NS(=O)(=O)c2cccs2)c2ccccc21	75.8*	.	.	.	.	.
O=C(CSc1ccc(-c2ccc(-n3cccn3)cc2)nn1)N1CCN(c2ccccc2)CC1	-7.0	.	.	.	.	.
C/C(=C\C(=S)Nc1ccccc1)Nc1ccc2ccccc2c1	66.5*	-14.6	1.0	-45.5	-6.8	-4.3
COc1cc(/C=C/c2ccc3cccc(O)c3n2)cc(OC)c1OC	-8.3	-1.3	1.1	-20.0	-23.0	13.3*
CC(Cc1ccco1)NC(=O)C(=O)NC1CCCCC1 (centres undefined)	-3.0	.	.	.	.	.
O=C(N=c1ccn(-c2nc3ccccc3nc2NS(=O)(=O)c2ccccc2)cc1)c1ccccc1Cl	-0.8	-0.9	1.8	-7.5	-5.0	-1.0
O=C(CSc1nnc(CNc2ccc(Cl)cc2)o1)Nc1nc2c(s1)CCCC2	16.2	5.2	1.2	-8.0	-2.4	15.2*
O=[N+]([O-])c1cc(Cl)c2cccnc2c1O	66.6*	4.3	7.5	-20.8	-15.8	1.0
